Test results published in PMC13494018.

B1: design_486_d4f32670-1303-4d79-8413-1b14cb3eff50_1561_dldesign_0_cycle1_af2pred (protein)
chain: SEVEEKAKELAEKALALVKTGTGEAEAKKLLAAAPPEVVIQAIKVAAEKAKAEGPEMAAYANKLAAAANQALLEKN
B2: design_486_d4f32670-1303-4d79-8413-1b14cb3eff50_1519_dldesign_0_cycle1_af2pred (protein)
chain: DEVAKLVDETAAAARAAVAAAARTAAAGTPEQSAALSSLMVATLQAVGDAYRALTDPAEAKAAAEKARALAEELAARTAEIQA
B3: design_486_d4f32670-1303-4d79-8413-1b14cb3eff50_1067_dldesign_0_cycle1_af2pred (protein)
chain: ANAAQIKAAAQAAYKSAKEIAEEALELAKEGKKEEAEKKLKGAEKLGEIAAALAAQYGAAGDPAEGAALAKDIKEYLKEAKKELEKL
B4: design_486_d4f32670-1303-4d79-8413-1b14cb3eff50_1537_dldesign_0_cycle1_af2pred (protein)
chain: AAAAAAARALALAEEAAAALPPDAGARVREMVRRAVALLEAGDAGAAIQTLLDAIRYGTAAARAIDPARAATVANALTRAIVAISAAA
B5: design_486_d4f32670-1303-4d79-8413-1b14cb3eff50_973_dldesign_0_cycle1_af2pred (protein)
chain: DPAERAAEFRRRAEEVAAIYLAAAQANPAMAPVMAANVLATMRAWAAVWADNPAVAAAALEVGREAAARIA
B6: design_486_d4f32670-1303-4d79-8413-1b14cb3eff50_1336_dldesign_0_cycle1_af2pred (protein)
chain: DAAAQAKAVAEKGVELIKKADPETGKKVGELVEKGAASANAASLLLEAAQLAAEAAKKKGWTPEMRQGVHLLLLASSLAHQAAVAAA
B7: design_486_d4f32670-1303-4d79-8413-1b14cb3eff50_402_dldesign_0_cycle1_af2pred (protein)
chain: ADEEKVKQAKKLAEEALRLAKEDPEKAKKKLEEAAKLAAASPAALEILLSVAGELYRINPEVGKAARQAFATAATAIV
B8: design_486_d4f32670-1303-4d79-8413-1b14cb3eff50_1137_dldesign_0_cycle1_af2pred (protein)
chain: MEEAEEVMRRTFELAREARELRAEAERLAKLAEESGEAAPEAAAARAKAEEKVAEARRLGEEYPGAAALAEGTLAG
B9: design_486_d4f32670-1303-4d79-8413-1b14cb3eff50_394_dldesign_0_cycle1_af2pred (protein)
chain: AEANVALGKRMLEAGKKLAEETKELAKKAKKGEDKEGAKEAAKVALAFAETLELVAEGVPEIAEELKKAAKELKEAAEKALKAAKAA
B10: design_486_d4f32670-1303-4d79-8413-1b14cb3eff50_1678_dldesign_0_cycle1_af2pred (protein)
chain: AAMEEKEQRIINAAKANLELAKIALEGAPHNPELALKVLEALARRAKELAEEAKKLGLEEAEKAAKEAAEEIKKYAKEAQALL
B11: design_486_d4f32670-1303-4d79-8413-1b14cb3eff50_1613_dldesign_0_cycle1_af2pred (protein)
chain: AAAYKKAVAALDAVVAEAAAISEGAGLIATNIKTQGLTQGAAAKDPAEAAKIVEAALKLATDSVTKYVESSAALR
B12: design_486_d4f32670-1303-4d79-8413-1b14cb3eff50_845_dldesign_0_cycle1_af2pred (protein)
chain: SAAEQQLQQAKGYITLANAIARDPNPTPEQLQLAKEAAQQAIKLAEQVEKAVGEKGKEVKKQAEEALAKVQALL
B13: design_486_d4f32670-1303-4d79-8413-1b14cb3eff50_440_dldesign_0_cycle1_af2pred (protein)
chain: AGKEIAKKMGKAVAERLAKQAPSVAEEAKKAAEAIEKGDYEEAKKEAEKALEIGKKNPKEYKVVKAGVETLKVLADAIAAS
B14: design_486_d4f32670-1303-4d79-8413-1b14cb3eff50_1495_dldesign_0_cycle1_af2pred (protein)
chain: AAALAAAEAKAKAYIEKVKALDPELGKKTAEAVKKGVKSTPETAAALGNEVTAAAPEEAKPYVAAAIAQAILANALS
B15: design_486_d4f32670-1303-4d79-8413-1b14cb3eff50_788_dldesign_0_cycle1_af2pred (protein)
chain: MREEAERVRRRAEEVEELAAKASPAVAAQVRARARAARTFAEAALRSPDPELAAQAVAAAEANVEAAEQLLAADA
B16: design_486_d4f32670-1303-4d79-8413-1b14cb3eff50_1679_dldesign_0_cycle1_af2pred (protein)
chain: AAAAKAKVQAAAAKALAEAKKTAAEAKTLTPEEATALLQATAADAIRQAAEYGKLDPEVAGSALVEVVKLLAEARRAVAA
B17: design_486_d4f32670-1303-4d79-8413-1b14cb3eff50_1569_dldesign_0_cycle1_af2pred (protein)
chain: NAQAKAFLDQGKAKMEAGKALIKEGKYEEAAAEFTRAYSYFLAAAGLARAAGDKALAAEAEKAAKEAEALAKEAKA
B18: design_486_d4f32670-1303-4d79-8413-1b14cb3eff50_1357_dldesign_0_cycle1_af2pred (protein)
chain: GMSEELAKELAEKVTKALAAASKAAAAALANPAVAAQANALLAQAVDYALKFQEAAKKDVEEAKKEAEKAIAAANELKALAAAA
B19: design_486_d4f32670-1303-4d79-8413-1b14cb3eff50_1562_dldesign_0_cycle1_af2pred (protein)
chain: MEEREKVAESMKKMLDAIGEIAAAETGEEGKKMAEEAKKEVEEAAKKGLSPEEIAAVANKKAAEILKVTMAAARAK
B20: design_486_d4f32670-1303-4d79-8413-1b14cb3eff50_565_dldesign_0_cycle1_af2pred (protein)
chain: MTEEELIQRTADANVRQVRRVAVEEGLEAGRRQLELNVKSLESVGATEIAAEMERRAEAALAEAAAELARRAAE
B21: design_486_d4f32670-1303-4d79-8413-1b14cb3eff50_1391_dldesign_0_cycle1_af2pred (protein)
chain: DARLKKAAELLKKHTEAVLKGPVHPEAKLATAEVAIESAQGIYKAGADDAEVKAAAKEALAAAKELKERAEKELAAAEAAAAAA
B22: design_486_d4f32670-1303-4d79-8413-1b14cb3eff50_1517_dldesign_0_cycle1_af2pred (protein)
chain: AEAEKIIKEAKALAKEAKALAAQGAALDPAIAVIAAAAAAAAASAEKMVKENGEAKAEDAKKLLEVAKTLLEQAKAALEAALAAAA
B23: design_486_d4f32670-1303-4d79-8413-1b14cb3eff50_969_dldesign_0_cycle1_af2pred (protein)
chain: AQAERDAAARKIAAAHLNHAAKVAEALAKEAKDPKVKKKLKEAAKKAKELAKEAAKGNAAEAGEKAVEAAKLLAEARRLYEEDK
B24: design_486_d4f32670-1303-4d79-8413-1b14cb3eff50_760_dldesign_0_cycle1_af2pred (protein)
chain: EAEEAARRARELAERARAARDAGLADPAKANEALGVALDAMRELAEIAERYPEVAEVAREAARVAAEAATALAKQAAAYYAAQRA
B25: design_486_d4f32670-1303-4d79-8413-1b14cb3eff50_1615_dldesign_0_cycle1_af2pred (protein)
chain: DGYIQLAIAYANAAANRASPEVAPKLREVAELAKKGATDPEALKKAIELAKKLAKEVPEVADLLEKAVEYLKEALKAVE
B26: design_486_d4f32670-1303-4d79-8413-1b14cb3eff50_721_dldesign_0_cycle1_af2pred (protein)
chain: MNLYESTLLVAEGAIQTAQQAAELATDPAIKAQAKELKERAQEIRDRVKARGTATNEEGQEAVRLLNQASKLLAQAK
B27: design_486_d4f32670-1303-4d79-8413-1b14cb3eff50_521_dldesign_0_cycle1_af2pred (protein)
chain: DAAALAARTARAIRDQAVRTVAAEEGPEAAEIARAAGEAVLAGDFEEGRRLAERVGRARAFVLSNVESIALLVEG
B28: design_486_d4f32670-1303-4d79-8413-1b14cb3eff50_567_dldesign_0_cycle1_af2pred (protein)
chain: DTVVANALAAQLVLEAIGLAAAGNIEEALKKLREAAKVASPESAAVLEAAARTIAEEGLPPEEAVAVFNAALAVVQKNAIAAA
B29: design_486_d4f32670-1303-4d79-8413-1b14cb3eff50_798_dldesign_0_cycle1_af2pred (protein)
chain: GVQALAAATLEAMELAKKIGANEAVRNLGAALAVAGTRHPELAPEFTKRVEELLKLAKEAAKGDKEEAAKLVAEEARKLRDAALAA
B30: design_486_d4f32670-1303-4d79-8413-1b14cb3eff50_1573_dldesign_0_cycle1_af2pred (protein)
chain: SLEEAKKKAKEVTEKGKEDLATLKEIAVQAAKQGQLAGAQAALNSAKVVAKATAEEVAKLVGPEAGEKALKEGEALVKEAKKEVEKAA
B31: design_486_d4f32670-1303-4d79-8413-1b14cb3eff50_1586_dldesign_0_cycle1_af2pred (protein)
chain: AEERAAAIARATLAGSLALMRTMSPEDAIRLMEVLADILLSNPLTREYGERVAELARRAREEGPAAAEEAIREGAEIGEELRAA
B32: design_486_d4f32670-1303-4d79-8413-1b14cb3eff50_300_dldesign_0_cycle1_af2pred (protein)
chain: SELDEELLERAKRLLETAKAAGAAGDKETVQQALGEAVELAAEAQRHRDVVSEETWQAIQQALNTAAQHAIAL
B33: design_486_d4f32670-1303-4d79-8413-1b14cb3eff50_1359_dldesign_0_cycle1_af2pred (protein)
chain: AAAAADRAFAITKATAEASMKLMETMTAESALKLGETVAAILRAMAKAYPAHAAELNALADKVEATAKAVAEAKK
B34: design_486_d4f32670-1303-4d79-8413-1b14cb3eff50_819_dldesign_0_cycle1_af2pred (protein)
chain: SLEELRRKAVRKAQEAMATASKVAIAAKAAGDAATAAKANELLVKAQEALKEAVEGKNVEEALRRAEELLEEAKKLAKE
B35: design_486_d4f32670-1303-4d79-8413-1b14cb3eff50_897_dldesign_0_cycle1_af2pred (protein)
chain: NPQGEAAVRYAEIAARARRLAEEARAAGREELAAEFQRIAEAARAALRRAVAANVAGEDRSEELVAEAERLERELEELERRFR
B36: design_486_d4f32670-1303-4d79-8413-1b14cb3eff50_1479_dldesign_0_cycle1_af2pred (protein)
chain: AEATQLLSEAIDLAKEIEENKKKATPEVAKIYDEALEEANKAMNLAAKASVADAATAAKLIAEAKKELEKAKELYEKAKKLEKE
B37: design_486_d4f32670-1303-4d79-8413-1b14cb3eff50_1043_dldesign_0_cycle1_af2pred (protein)
chain: AAEKEAEAARLERLMQAYVAAAMAGAARVTGNEATAAAQLAKARALDPEVAGELEAAVLADPQAALAEALERARAAEERLRALREE
B38: design_486_d4f32670-1303-4d79-8413-1b14cb3eff50_1473_dldesign_0_cycle1_af2pred (protein)
chain: GSMAAAAAAEAARRAALLAEAQAKMNEASKAAIEATKTDPAKAKYYNEALALYQEAAALANDGSKYEEAKEKLKEGDKLMEKV

biological target: CD276, Q5ZPR3
Sequence (Q5ZPR3 whole entry): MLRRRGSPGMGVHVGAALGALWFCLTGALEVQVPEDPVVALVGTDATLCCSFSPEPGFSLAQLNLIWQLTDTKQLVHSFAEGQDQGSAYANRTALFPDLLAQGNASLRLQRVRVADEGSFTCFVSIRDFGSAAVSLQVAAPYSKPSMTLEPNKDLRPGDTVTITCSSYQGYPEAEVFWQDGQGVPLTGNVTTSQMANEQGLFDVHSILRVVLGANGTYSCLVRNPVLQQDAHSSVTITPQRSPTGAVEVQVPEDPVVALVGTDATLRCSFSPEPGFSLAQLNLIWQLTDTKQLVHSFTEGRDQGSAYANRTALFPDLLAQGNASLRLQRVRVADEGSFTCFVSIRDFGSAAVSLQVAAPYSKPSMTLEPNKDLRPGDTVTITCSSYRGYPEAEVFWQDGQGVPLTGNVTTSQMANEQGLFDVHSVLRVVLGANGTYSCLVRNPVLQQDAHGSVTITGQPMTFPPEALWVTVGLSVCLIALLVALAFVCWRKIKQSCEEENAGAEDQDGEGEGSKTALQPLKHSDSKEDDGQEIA

Binding in a display sort, active:
B2 binds
B37 binds

Binding in a display sort, inactive:
B1 not found
B3 not found
B4 not found
B5 not found
B6 not found
B7 not found
B8 not found
B9 not found
B10 not found
B11 not found
B12 not found
B13 not found
B14 not found
B15 not found
B16 not found
B17 not found
B18 not found
B19 not found
B20 not found
B21 not found
B22 not found
B23 not found
B24 not found
B25 not found
B26 not found
B27 not found
B28 not found
B29 not found
B30 not found
B31 not found
B32 not found
B33 not found
B34 not found
B35 not found
B36 not found
B38 not found
